The values that follow come from PubChem BioAssay (NCI).

Each structure is given as a SMILES string. This is part of a sample that, as a whole, favours compounds with a hit. Of some 83,000 tested, about 20% had one in any assay.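 Single-concentration screen, 48 h exposure, 96-well plates. Endpoint: percent growth. Below 10 = active.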 Values without a mark were called inactive. Activity calls are given as the source filed them.

Holding throughout (assay): NCI-60 one-dose screen, 48 h (100 = growth as untreated, 0 = no growth, -100 = all killed)
What all share (conditions): 10 µM unless noted

Test [1] concerns SR leukemia.
Test [2] concerns RPMI-8226 leukemia.
The subject of test [3] is OVCAR-8 ovarian.
Test [4] relates to OVCAR-5 ovarian.
For test [5], the system named is OVCAR-4 ovarian.
In test [6] the test system is SK-OV-3 ovarian.
Test [7] deals with IGROV1 ovarian.
The test system of test [8] is OVCAR-3 ovarian.
Test [9] relates to HS 578T breast.
Test [10] relates to NCI/ADR-RES ovarian.

On to `CN1CCN(c2ccc(Nc3nc(NCCCNS(=O)(=O)c4ccc(F)cc4)c4sccc4n3)cc2)CC1`, for which the growth is 7.3% (active) in test [1]; 12.5% in [2]; 77.3% in test [3]; 86.7% in test [4]; 60% in [5]; 115% in test [6]. Besides, the growth in test [7] is 81.6%; in test [8], 97.4%; in test [9], 55.6%; in [10] it was 87.8%.

`Cc1ccc(C(=O)CSc2nc3ccccc3c(=O)n2C)cc1`: the growth in test [1] is 81.5%; in test [2] it was 63.8%; in test [3] it was 94.4%; in test [4], 105%; in test [5], 52.4%; in test [6] it was 87.4%. The growth is 71.1% in [7], 94.2% in test [8], 94.6% in [9] and 90% in test [10].

Take `N#Cc1c(-c2cccs2)cc(-c2cnccn2)nc1SCC(=O)N/N=C/c1ccc(Cl)cc1`: the growth in test [1] is 87.1%; in test [2] it was 97.6%; in test [3], 104%; in [4] it was 112%; in [5], 105%; in test [6], 114%. Moreover, the growth is 109% in [7], 117% in test [8], 103% in test [9] and 102% in test [10].

As for `N#Cc1nc(-c2ccc(Cl)cc2)oc1N1CCC(S(=O)(=O)N2CCOCC2)CC1`, the growth is 88.6% in test [1]; 105% in [2]; 101% in [3]; 102% in test [4]; 100% in [5]; 119% in [6]. Also, the growth in test [7] was 90.5%; in test [9] it was 105%; in test [10] it was 100%.

For `COc1ccc2c(c1)c(/C=N/Nc1ccnc3cc(Cl)ccc13)cn2C`, the growth is -22.6% (active) in test [1]; -43% (active) in [2]; -66.8% (active) in [3]; -87.3% (active) in [4]; -76.7% (active) in [5]; -89.2% (active) in test [6]. The growth in test [7] was -82% (active); in test [9], -53.1% (active); in [10], -71.1% (active).

For the molecule `CN1CCN(Cc2ccc(NC(=O)c3cncc(C#Cc4cnc5ccc(NCCO)nn45)c3)cc2C(F)(F)F)CC1`, the growth in test [1] was 4.47% (active); in test [2] it was -15.2% (active); in test [3], 1.73% (active); in test [4] it was 5.23% (active); in test [5], -9.76% (active); in test [6], -10.5% (active). For the same molecule, the growth is -1.21% (active) in test [7], -13.3% (active) in [9] and 81.1% in [10].

On to `CCOC(=O)Nc1ccc2c(ccn2C(=O)c2cccc(F)c2)c1`, for which the growth is 16.8% in test [1]; 24.6% in test [2]; 43.9% in test [3]; 60.5% in test [4]; 68.8% in [5]; 55.3% in test [6]. The results for the growth in test [7], in test [9] and in test [10] were 45.4%, 39.1% and 19.8%, respectively.

As for `COc1cc(/C=N\NC(=O)c2ccc3nc(-c4ccc(Br)cc4)[nH]c3c2)cc(OC)c1OC`, the growth was 37.9% in test [1]; 10.7% in test [2]; 45.6% in test [3]; 119% in [4]; 74.1% in test [5]; 68.3% in test [6]. The growth is 57.9% in test [7], 38% in [9] and 95.9% in test [10].

On to `C/C(=C(/C)C1CC1CCNC1CCC(NC(=O)OC(C)(C)C)CC1)c1ccccc1` (configuration not stated), for which the growth is -25.5% (active) in test [1]; 2.74% (active) in test [2]; 81.6% in [3]; 84.4% in test [4]; 78.5% in test [5]; 88.8% in test [6]. For the same molecule, the growth in [7] is 72.1%; in test [9] it was 84.1%; in test [10], 75.7%.

As for `COc1ccc2c(c1)C=CC1(O2)Oc2ccc(OC)cc2C=C1C` (configuration not stated), the growth was 11.3% in test [1]; 19% in [2]; 17.5% in test [3]; 29.7% in test [4]; 74.6% in test [5]; 57.2% in test [6]. Moreover, the growth in test [7] was 24.5%; in test [9], 22.3%; in [10] it was 9.17% (active).

As to `Nc1cc(C(=O)N/N=C\c2ccc(OC(F)F)c(OC3CCCC3)c2)nn1CC(O)c1ccccc1` (configuration not stated), the growth was 88.1% in test [1]; 87.5% in test [2]; 96.9% in [3]; 108% in test [4]; 91.4% in test [5]; 105% in test [6]. In addition, the growth was 108% in test [7], 109% in test [9] and 109% in test [10].
